According to ChEMBL document CHEMBL3988442, “University of Dundee, Small-Polar-MMV Screening Library” (2021):
The campaign covered roughly 48,000 compounds. About 13,000 (27%) showed an effect of 50% or more. The list shows a part of the results.

The molecules below were run on Wolbachia pipientis (assay: Anti-Wolbachia Cell-Based Screen). Settings: 5 µM.
Type: functional
Design: scale not given: in the data most compounds retested in dose-response had high values

Structure (SMILES) | Percent Effect
CNC(=O)c1cccc(CN2CCN(c3ccncc3)CC2)c1 | 83.93%
COCc1noc(-c2ccc(N3CCC[C@H]3CO)nc2)n1 | 11.1%
Cc1ccc(OCC(C)NS(C)(=O)=O)cc1C (stereo not given) | 1.577%
CC(C)C1COC2(CCN(Cc3ccco3)CC2)C1.O=C(O)C(F)(F)F (stereo not given) | 8.563%
NC(=O)c1cccc(CCNCc2cnc(C3CCC3)s2)c1 | -3.682%
O=C(O)C(F)(F)F.c1coc(CN2CCCn3c(nnc3Cn3cccc3)C2)c1 | 110.6%
OC1CCCOC12CCN(Cc1nnc(-c3cccnc3)o1)CC2 (stereo not given) | -12.47%
CCOc1ccc(CN(CCC#N)CCN2CCOCC2)cc1OC | 119.9%
Cc1nn(-c2cc(Cl)cc(Cl)c2)c(C)c1CCC(=O)O | 123.3%
CCc1nc(CN2CCN(C(=O)c3csc(C(C)C)n3)CC2)no1 | -9.148%
CCN(C)c1ncnc2c1CCN(C(=O)c1ccccn1)CC2.O=C(O)C(F)(F)F.O=C(O)C(F)(F)F | -0.1551%
CC(=O)NCC(=O)N1CCN(C)c2ncccc2C1 | -12.03%
CC(=O)N1CC[C@H]2CC(=O)N(Cc3ccc4c(c3)OCO4)CC[C@H]2C1 | 1.484%
Cc1cnn(C2(C(=O)O)CCN(c3ccncc3F)CC2)c1 | 13.66%
Cc1cc(C)n(CCC(=O)N2CCC(c3nc(C(C)C)no3)CC2)n1 | 8.819%
O=C(NCC1CC1)[C@H]1C[C@H]2OCC[C@H]2N(Cc2ccsc2)C1 | -7.335%
COCCC1CCCCN1Cc1nc(Cc2cccc(F)c2)no1 (stereo not given) | 4.701%
Cc1cc(-c2nnc(SCC(=O)O)n2C(C)c2ccccc2)nn1C (stereo not given) | 4.931%
O=C(CCc1nc(Cl)n[nH]1)N1C[C@@H](CN2CCCCCC2)[C@@H](CO)C1 | 5.284%
CC(=O)c1cccc(NC(=O)CN2CCCCC2C(=O)N2CCCC2)c1 (stereo not given) | -9.292%
O=C(c1cnc(Nc2ccccc2)nc1)N1CCC(O)(CO)CC1 | -9.694%
CNC(=O)C1(C)CCCN1Cc1cnn(C)c1C (stereo not given) | 106.7%
CC/N=c1\nc(NCC)nc2n1C(O)(Nc1cc(Cl)ccc1Cl)CS2 (stereo not given) | 112.8%
c1ccc(-c2nc(CN3CCOC(Cn4cccn4)C3)co2)cc1 (stereo not given) | 93.62%
CCN(c1cc(C)cc(C)c1)S(=O)(=O)c1cc(C(=O)O)cs1 | 116.9%

Structure (SMILES) | Percent Effect
COCCn1c2c(ccc1=O)CCN(C(=O)NC1CC1)CC2 | 105.3%
COCCC1CCCCN1Cc1nc(C2CC2)no1 (stereo not given) | -11.16%
Cc1cc(C)cc(NS(=O)(=O)c2cc3c(c(C(=O)O)c2)OCCO3)c1 | 6.571%
O=C(Nc1ccccc1N1CCOC1=O)N1CCSCC1 | -8.317%
CC(=O)N1CCC(c2ccnc(Nc3cncnc3)n2)CC1 | 88.64%
CN(Cc1ccco1)Cc1cnc2n1CCN(c1ncccn1)CC2.O=C(O)C(F)(F)F | 6.885%
CC(C)CN1CC(C(=O)NCCc2ccc(OC(F)F)cc2)CC1=O (stereo not given) | -18.94%
CCc1noc(CN(CC(=O)N2CCCCC2)c2ccc(C)cc2)n1 | 0.4396%
CN(CC(=O)N1CCCC1c1noc(C2CC2)n1)Cc1ccccc1 (stereo not given) | 125%
Cc1ccccc1OC1CCN(CC(=O)Nc2c(C)nn(C)c2C)CC1 | 133%
Cc1cccc(CSc2ncc(Cl)c(C(=O)O)n2)c1 | 112.8%
CC(C)c1cc(CNC(=O)Nc2cc(F)cc(N3CCCC3)c2)on1 | -22.89%
CC(C)CC(C)NCc1cccnc1N1CCOCC1 (stereo not given) | 1.673%
CCC(NC(=O)c1cccc2cc[nH]c12)C(=O)N1CCOCC1 (stereo not given) | 1.714%
Cc1ccc(CN2CCC3(CC2)CCN(C(=O)c2cccnc2)C3)o1.O=C(O)C(F)(F)F | 93.46%
O=C1CCCN1CC1CCCCN1C(=O)Nc1cccc(F)c1 (stereo not given) | -9.718%
Cc1ccsc1C1CCCCCN1Cc1cn(C)nc1C (stereo not given) | 87.45%
O=C(O)C(F)(F)F.O=C(O)C(F)(F)F.O=C(O)C(F)(F)F.c1cncc(CN2CC[C@@H]3[C@@H]2CCN3Cc2ccc3c(c2)OCO3)c1 | -20.95%
N[C@@H]1c2ccccc2C2(CCN(C(=O)c3cncc(Cl)c3)CC2)[C@H]1O | -1.083%
O=C(O)C(F)(F)F.O=C(O)C(F)(F)F.O=C(O)C(F)(F)F.O=C(c1ccncc1)N1CCN(Cc2cccnc2)c2ncccc2C1 | 105.3%
Cc1cc(C(=O)N2CC[C@H]3[C@@H]2CCC(=O)N3c2ccccc2)no1 | -22.73%
CCN1CCCN(C(=O)c2cnc(OC(C)C)c(Cl)c2)CC1 | 20.31%
CCc1nc(CN(CCc2ccccc2)C2CCN(C)CC2)no1 | 22.84%
CCN(CC)[C@H]1C[C@@H](Cc2cc(CO)on2)C1(C)C | -1.281%
O=C(CCc1nc2cccnc2[nH]1)Nc1cccnc1 | 5.191%
